Screens as filed in PubChem BioAssay.
Compounds with a hit are over-represented: about 1.4% of the library has one in this group of screens.
AmpC no deterg – blocks E. coli AmpC beta-lactamase in detergent-free assay; P00811; AmpC nitrocefin hydrolysis, absorbance 480 nm, 0.0001% Triton; Potency, µM (titrated, usually from 57.1 µM), without a hit: at the top dose activity change, negative = inhibition, actives largely listed as inhibitors; 330,000 tested, 0.52% active; AID 485341;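 also: plate controls were no compound for no effect and no enzyme for full effect; nearly all actives have a fitted effect of over 20% in size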
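AmpC (5.3 nM in the dispensed reagent) in 20 mM phosphate pH 7.0 with 0.01% (detergent screen) or 0.0001% Triton X-100 was preincubated with compounds for 15 min at room temperature. Nitrocefin was then added from an 800 uM solution, and hydrolysis was followed at 480 nm.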
NS1 function inh – blocks influenza NS1 protein function | Potency, µM (doses to about 46.1 µM), inactives show at the top dose activity, positive = more growth | 270,000 tested, 0.4% active | AID 2326; calls by dose curve; also: actives are rising curves; nearly all actives have a fitted effect of over 50% in size
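OD600 was taken as the measure of yeast growth restored by compound in an NS1-expressing S. cerevisiae strain. Cells had been washed out of glucose medium and diluted 1:100 into galactose -URA medium, pH 6.0.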
SARS PLpro yeast – inhibitors of SARS-CoV papain-like protease in yeast; 330,000 tested, 0.19% active; S. cerevisiae expressing SARS-CoV PLpro, growth rescue; Potency, µM (doses to about 32.9 µM), for the others: at the top dose activity, positive = growth rescue, most hits filed as activators; AID 485353; calls by dose curve; also: 0% is about no effect; nearly all actives have a fitted effect of over 55% in size
AmpC inh detg – inhibitors of E. coli AmpC beta-lactamase with detergent; AmpC hydrolysis of nitrocefin, absorbance 480 nm, 0.01% Triton; Potency, µM (doses to about 114 µM), for the others: at the top dose activity change, negative = inhibition, actives largely listed as inhibitors; 370,000 tested, 0.041% active;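 also: 0% = no-compound wells and -100% = no-enzyme wells; nearly all actives have a fitted effect of over 25% in size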
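20 mM phosphate pH 7.0 + 0.01% (detergent screen) or 0.0001% Triton X-100; 5.3 nM AmpC reagent; cpd preinc 15 min RT; nitrocefin (800 uM stock) to start; A480 q20 s × 4 min; Activity was normalised to no-enzyme and no-compound control wells.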
Giardia FBPA inh-1 – blocks Giardia fructose-bisphosphate aldolase activity; A8B2U2; 290,000 tested, 0.71% active; Potency, µM (series often up to 59.6 µM), without a hit: top-dose activity, negative = inhibition, hits mostly inhibitors; purified Giardia FBPA; also: % is scaled to controls: 0 for no effect and ±100 for the full control effect; nearly all actives have a fitted effect of over 55% in size
Target sequence (A8B2U2 whole entry, looked up): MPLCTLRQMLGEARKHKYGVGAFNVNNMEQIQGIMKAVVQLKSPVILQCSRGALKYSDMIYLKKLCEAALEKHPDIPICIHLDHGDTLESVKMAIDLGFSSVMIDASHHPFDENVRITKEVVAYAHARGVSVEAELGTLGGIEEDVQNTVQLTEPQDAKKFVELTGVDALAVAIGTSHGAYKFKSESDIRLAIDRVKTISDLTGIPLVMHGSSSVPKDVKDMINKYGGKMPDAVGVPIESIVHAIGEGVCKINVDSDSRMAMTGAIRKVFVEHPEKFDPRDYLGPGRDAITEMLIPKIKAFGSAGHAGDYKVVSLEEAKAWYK
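Giardia FBPA (40 nM reagent) was preincubated 10 min at RT with compound (up to 57.5 uM final), then substrate plus GAPDH/TPI/NAD/arsenate coupling system with diaphorase/resazurin was added; resorufin fluorescence (525/598 nm) was read after 20 min.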
Giardia growth – Giardia lamblia growth inhibition; shares compounds with Giardia FBPA inh-1; Giardia lamblia trophozoite growth inhibition; Potency, µM (highest dose often 57.5 µM), for the others: top-dose activity change, negative = inhibition, hits mostly inhibitors; 1,500 tested, 5% active;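 also: trophozoites exposed to compound for 48 h at 37 °C; % is scaled to controls: 0 for no effect and ±100 for the full control effect; nearly all actives have a fitted effect of over 70% in size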
Mammal cell tox – toxic to mammalian cells in Giardia aldolase counter-screen. AID 2786. 1,500 tested, 4% active. mammalian cell viability counter-screen, qHTS. shares compounds with Giardia FBPA inh-1. Potency, µM (titrated, usually from 57.5 µM), inactives show top-dose viability change, negative = toxicity, most hits filed as inhibitors;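 also: Chinese hamster ovary cells used as mammalian cytotoxicity surrogate; viability measured as cellular ATP by luminescence; compound exposure lasted 48 h before reading; % is scaled to controls: 0 for no effect and ±100 for the full control effect; nearly all actives have a fitted effect of over 60% in size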
Giardia FBPA inh-2 – confirmation of Giardia fructose-bisphosphate aldolase inhibitors; shares compounds with Giardia FBPA inh-1; purified Giardia aldolase enzyme activity, qHTS; Potency, µM (top dose mostly 57.5 µM), for the others: at the top dose activity change, negative = inhibition, most hits filed as inhibitors; 1,500 tested, 5% active; also: % is scaled to controls: 0 for no effect and ±100 for the full control effect; nearly all actives have a fitted effect of over 45% in size
Rabbit aldolase – rabbit FBP aldolase inhibition by Giardia aldolase hits; shares compounds with Giardia FBPA inh-1; Rabbit muscle FBPA enzyme inhibition, selectivity counter-screen; Potency, µM (titrated, usually from 57.5 µM), without a hit: at the top dose activity, negative = inhibition, most hits filed as inhibitors; 1,500 tested, 4% active; AID 2794; also: % is scaled to controls: 0 for no effect and ±100 for the full control effect; nearly all actives have a fitted effect of over 60% in size
Target sequence (P00883 whole entry, looked up): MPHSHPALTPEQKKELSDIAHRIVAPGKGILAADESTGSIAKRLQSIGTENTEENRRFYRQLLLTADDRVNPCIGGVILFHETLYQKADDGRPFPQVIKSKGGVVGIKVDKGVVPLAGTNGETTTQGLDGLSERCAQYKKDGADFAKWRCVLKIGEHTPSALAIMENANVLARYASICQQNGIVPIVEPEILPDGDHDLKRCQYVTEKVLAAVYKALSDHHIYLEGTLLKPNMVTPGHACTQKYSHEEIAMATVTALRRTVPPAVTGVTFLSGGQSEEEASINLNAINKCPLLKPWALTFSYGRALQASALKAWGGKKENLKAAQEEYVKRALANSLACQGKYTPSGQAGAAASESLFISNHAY
GAPDH coupling – GAPDH inhibition flagged for Giardia aldolase hits. shares compounds with Giardia FBPA inh-1. GAPDH coupling enzyme counterscreen, biochemical, qHTS. Potency, µM (series often up to 57.5 µM), for the others: top-dose activity change, negative = inhibition, hits mostly inhibitors. 1,500 tested, 6% active; also: % is scaled to controls: 0 for no effect and ±100 for the full control effect; nearly all actives have a fitted effect of over 55% in size
An asterisk follows results filed as active; ? = inconclusive; . = no result shown; [ ] = remark or other dose. Unless noted, calls follow the shape of the dose curve; as a rule, active = well fitted curve in the direction sought with a large enough effect; inconclusive = small, poorly fitted or top-dose-only effect, or another doubt; inactive = no such curve, though single readings can be large; an effect the other way counts as inactive or inconclusive. Potency is read from the fitted curve at half-maximal effect.

SMILES	AmpC no deterg	NS1 function inh	SARS PLpro yeast	AmpC inh detg	Giardia FBPA inh-1	Giardia growth	Mammal cell tox	Giardia FBPA inh-2	Rabbit aldolase	GAPDH coupling
COc1ccccc1/C=C/C(=O)NCC(=O)N/N=C/c1cccnc1	-30%	8%	10%	5%	6%	.	.	.	.	.
CCN(CC(=O)Nc1cccc(OC)c1)CC(=O)Nc1ccc(C)cc1Cl	29%	.	-3%	7%	16µM*	17%[10.4 µM]	-4%	0%	-1%	7%
Cc1cccc(C)c1NC(=O)C1CCN(S(C)(=O)=O)CC1	-7%	17%	-1%	?	8%	.	.	.	.	.
CCCn1nnc(NC(=S)NC(=O)/C=C/c2ccco2)n1	-53%	16%	3%	-1%	16µM*	7%	6%	-3%	2%	12%
Cc1oc(-c2ccc(Cl)cc2)nc1CS(=O)CC(=O)NC1CCCCC1 (stereo not given)	15%	?	1%	-1%	.	.	.	.	.	.
O=C1NC(=O)/C(=C/c2ccc(-c3cc(C(=O)O)ccc3Cl)o2)S1	-35%	4%	2%	-12%	32µM*	64%	8%	2%	-2%	9%
C=CCNC(=S)NN=C1CCC(c2ccccc2)CC1 (stereo not given)	-48%	-7%	-1%	?	7.9µM*	7%[38.3 µM]	?	-26%	5%	2%
CCn1cc(CN2CCC(n3nccc3NC(=O)Cc3ccccc3)CC2)c(C)n1	4%	13%	10%	1%	.	.	.	.	.	.
Cc1ccc(CN2CCNC(=O)C2CC(=O)O)o1 (stereo not given)	-6%	2%	-3%	?	-8%	.	.	.	.	.
COc1ccc(S(=O)(=O)N2CCOCC2)cc1C(=O)NCC(c1ccco1)N1CCCC1 (stereo not given)	-10%	.	-1%	0%	.	.	.	.	.	.
COc1ccc(CNC(=O)COC(=O)CCCOc2ccc(Cl)cc2Cl)cc1OC	161%	-64%	-25%	-15%	1%	.	.	.	.	.
Cc1cc(-c2ccco2)c(C#N)c2nc3ccccc3n12	-3%	-71%	-8%	-13%	1.3µM*	-19%[38.3 µM]	-29%	?	?	?
COc1ccc(C(=O)CC(=O)C(=O)Nc2cc(C)ccc2C)cc1	-37%	-5%	1%	-3%	-8%	.	.	.	.	.
Cc1cc(C(=O)CSc2nncn2C)c(C)n1-c1ccccc1	1%	.	-2%	4%	-25%	.	.	.	.	.
O=C(/C=C/c1ccco1)Nc1nc(-c2ccccn2)cs1	-44%	.	?	0%	18µM*	?	?	-13%	-10%	-7%
Cc1nnc(SCC2=C(C(=O)O)N3C(=O)C(NC(=O)C(C)n4nc(C(F)(F)F)cc4C)C3SC2)s1 (stereo not given)	94%	.	-1%	-14%	6.3µM*	-11%	-6%	2%	2%	14%
COc1cc(C(c2c(C)[nH][nH]c2=O)c2c(C)[nH][nH]c2=O)cc([N+](=O)[O-])c1O	-12%	.	1%	-5%	16µM*	-29%	-12%	5.6µM*	?	-16%
Cc1cc(C)c(S(=O)(=O)NCc2ccc3c(c2)OCO3)c(C)c1	-30%	9%	-14%	?	7%	.	.	.	.	.
CCc1ccc(-n2c(SCc3cccc(F)c3)nc3[nH]ncc3c2=O)cc1	.	.	.	1%	.	.	.	.	.	.
CCC(=O)Nc1ccc(C(=O)n2ccc(C)n2)cc1	-38%	-103%	10%	?	-3%	.	.	.	.	.
Cc1ccccc1S(=O)(=O)Cc1ccc(C(=O)NCCCN2CCCC2)o1	54%	-1%	-2%	?	?	.	.	.	.	.
O=C(NCc1ccccc1Cl)c1cnc2ccccc2n1	11%	-29%	-10%	-12%	-9%	.	.	.	.	.
COc1cccc(C(=O)N2CCOCC2)c1	-11%	.	0%	?	1%	.	.	.	.	.
O=C(CSc1ccc2nnc(CCNC(=O)c3ccccc3)n2n1)NCCc1ccccc1	-2%	1%	-2%	4%	.	.	.	.	.	.
COc1ccc(C(c2nnnn2Cc2ccccc2)N2CCN(c3nc4ccccc4s3)CC2)cc1OC (stereo not given)	120%	28%	-5%	3%	?	.	.	.	.	.
SMILES	AmpC no deterg	NS1 function inh	SARS PLpro yeast	AmpC inh detg	Giardia FBPA inh-1	Giardia growth	Mammal cell tox	Giardia FBPA inh-2	Rabbit aldolase	GAPDH coupling
COc1ccc(CCNCc2cc(C)n(-c3ccc(OC)cc3)c2C)cc1	29%	-4%	-3%	-10%	14µM*	6%[10.4 µM]	-2%	6%	-5%	1%
CN1CCN(C(=S)NC(=O)c2ccc(Br)cc2)CC1	-11%	-2%	0%	5%	18µM*	-6%	-3%	9%	-1%	9%
COc1ccc(N2C(=O)CC(NNc3ncc(Cl)cc3Cl)C2=O)cc1 (stereo not given)	-12%	.	-5%	-6%	16µM*	-1%[10.4 µM]	-13%	12%	5%	8%
CCN1CCN(CC(=O)Nc2cc3c(cc2C(C)=O)OCO3)CC1	-25%	.	-1%	-14%	13µM*	-1%[10.4 µM]	13%	-2%	3%	9%
COc1cc2c(cc1OC)CN(C(=O)CN1CCN(S(=O)(=O)c3ccccc3Br)CC1)CC2	136%	-26%	5%	-7%	16µM*	3%	-5%	1%	-5%	9%
OC(CNc1ccccc1)Cn1ccc2ccccc21 (stereo not given)	?	6%	-1%	4%	18µM*	?	-4%	-4%	1%	4%
NC(=S)NNc1ccnc2cc(Cl)ccc12	-11%	.	-4%	-3%	16µM*	?	-4%	-4%	-3%	15%
COc1ccc(S(=O)(=O)N(CCc2ccccc2)CC(=O)Nc2ccc(C)c(C)c2)cc1OC	.	.	.	21%	.	.	.	.	.	.
Cc1ccc(-n2c(=O)c3ccc(C(=O)NCc4ccco4)cc3n(Cc3cccc(Cl)c3)c2=O)cc1	.	.	.	-1%	.	.	.	.	.	.
Cc1ccc(NC(=O)CSc2nc(-c3ccco3)cc(C(F)(F)F)n2)c(C)c1	.	.	.	19%	.	.	.	.	.	.
Cc1ccc(SCCN2CCN(C)CC2)cc1	-4%	21%	-4%	3%	22µM*	-8%[10.4 µM]	-5%	2%	4%	8%
CN1CCO/C1=C(\C(Cl)=C(Cl)Cl)[N+](=O)[O-]	-8%	.	0%	2%	18µM*	-29%	-9%	-3%	5%	4%
COc1ccc(CN2CCN(Cc3ccccc3F)CC2)c(OC)c1	-21%	1%	0%	1%	13µM*	19%	0%	-3%	7%	-14%
